From PubChem BioAssay (NCI)
About 79,000 compounds went through this panel and 15% of them were active in at least one assay; those are over-represented in the sample as a whole. No stated cut-off is given here; in the data, active means growth inhibition above about 70%; inactive means the rest.

Key:
[1] = NCI Yeast Anticancer Drug Screen. Data for the rad50 strain (AID 155);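 further: 0% = growth of vehicle-only cultures of the same strain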; conditions: S. cerevisiae rad50 strain growth inhibition; at 50.0 µM; stronger effect = higher value
Summary of the method: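 Growth of the mutant yeast was measured after compound exposure and referenced to vehicle-treated cultures.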

[2] = NCI Yeast Anticancer Drug Screen. Data for the mec2-1 strain (AID 157); conditions: S. cerevisiae mec2-1 strain, at 50.0 µM, stronger effect = higher value
Summary of the method: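 mec2-1 yeast strain, carrying an alteration in DNA damage repair or cell cycle control, was exposed to compounds; growth inhibition was measured relative to vehicle-treated controls.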

[3] = NCI Yeast Anticancer Drug Screen. Data for the sgs1 mgt1 strain (AID 161);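 further: 0% = growth of cultures given vehicle only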; conditions: S. cerevisiae sgs1 mgt1 strain, at 50.0 µM, stronger effect = higher value
Summary of the method: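 Percent growth inhibition was derived by comparing compound-exposed mutant yeast with vehicle-exposed cultures. The strain carries alterations in DNA damage repair.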

[4] = NCI Yeast Anticancer Drug Screen. Data for the cln2 rad14 strain (AID 165);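 further: 0% = growth equal to vehicle treated cultures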; conditions: S. cerevisiae cln2 rad14 strain, at 50.0 µM, stronger effect = higher value
Summary of the method: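 Yeast carrying cln2 and rad14 alterations (cell cycle control and DNA damage repair) were exposed to compounds. Growth inhibition was measured against vehicle-treated controls.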

[5] = NCI Yeast Anticancer Drug Screen. Data for the bub3 strain (AID 167); conditions: S. cerevisiae bub3 mutant strain, at 50.0 µM, stronger effect = higher value
Summary of the method: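 Whole-cell yeast assay. The mutant strain was incubated with compounds, and growth inhibition was determined by comparison with vehicle-treated cells.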

[6] = NCI Yeast Anticancer Drug Screen. Data for the mlh1 rad18 strain (AID 175); conditions: S. cerevisiae mlh1 rad18 strain growth inhibition; at 50.0 µM; stronger effect = higher value
Summary of the method: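 Growth inhibition of the yeast strain was measured after compound exposure and expressed relative to vehicle-treated controls. The strain carries defined defects in DNA damage repair.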

Measured: growth inhibition

C/C(CCn1[nH]c(=O)ccc1=O)=N\OCCCc1ccccc1
inactive: [1] 2.7% | [2] -27.6% | [3] 11.7% | [4] 16.3% | [5] -3% | [6] 11.5%

CCn1nc(C(=O)O)c(=O)c2cc3c(cc21)OCO3
inactive: [1] 8.1% | [2] 7.2% | [3] -9.85% | [4] -15.7% | [5] -3.9% | [6] 7.4%

CCOC(=O)/C=C(\C)c1ccc(Cl)cc1
inactive: [1] 4.4% | [2] -18.6% | [3] -1.6% | [4] 3.8% | [5] -10.1% | [6] 14.7%

C/C(=N\[N+](C)(C)C)c1ccc2ccccc2c1
inactive: [1] 9.65% | [2] -2.45% | [3] -1.6% | [4] 5.5% | [5] -6% | [6] -9.6%

CC(C)C(C(N)=O)C(C)(C)C (stereo unspecified)
inactive: [1] 1.1% | [2] 4.2% | [3] 14.9% | [4] 8.6% | [5] -7.5% | [6] -9.55%

O=C1/C(=C\c2ccccc2)C2C3CCC(C3)C2/C1=C\c1ccccc1 (stereo unspecified)
inactive: [1] -3.55% | [2] 0.55% | [3] 4.6% | [4] -63.8% | [5] 11.1% | [6] -17.4%

O=C1C/C(=C/c2ccccc2[N+](=O)[O-])C(=O)N1c1ccccc1
inactive: [1] 16.4% | [2] 4.35% | [3] 13.4% | [4] -36.1% | [5] 3.8% | [6] 11.2%

COc1cc([C@@H]2c3cc4c(cc3[C@@H](Nc3ccccc3C(=O)c3ccccc3)[C@H]3COC(=O)[C@H]23)OCO4)cc(OC)c1OC
inactive: [1] 9.35% | [2] 9.95% | [3] -18.5% | [4] 13.2% | [5] 1.05% | [6] -34.5%

NC(=O)C(=O)NNC(=O)Nc1ccc(Cl)cc1
inactive: [1] 16.8% | [2] 12.3% | [3] 7.8% | [4] -13.3% | [5] 1.75% | [6] 20.8%

c1ccc2c(c1)Nc1nc3ccccc3nc1N2
inactive: [1] -40% | [2] -5.7% | [3] -33.8% | [4] 15.8% | [5] -8% | [6] 16.9%

O=C1CC(C(=O)O)CC(=O)CC(C(=O)O)C1 (stereo unspecified)
inactive: [1] -0.7% | [2] -13.2% | [3] -10.6% | [4] -33.4% | [5] 14.9% | [6] 18.9%

CCCCCN(CCCCC)CC(O)c1ccc2cc3c(nc2c1)CCCC3 (stereo unspecified)
inactive: [1] 6.2% | [2] 10.2% | [3] 26.9% | [4] 5.25% | [5] -7.2% | [6] 1.5%

CCOC(=O)NNC(=O)NC12CC3CC(CC(C3)C1)C2
inactive: [1] -16.7% | [2] -7.7% | [3] 5.6% | [4] -24.6% | [5] -3.85% | [6] 1.75%

Nc1ncnc2c1c1c(=O)[nH]c(=O)[nH]c1n2C1OC(CO)C(O)C1O (stereo unspecified)
inactive: [1] -1.95% | [2] 1.8% | [3] 7.35% | [4] 2.15% | [5] -7.55% | [6] -44.5%

COc1ccc2c(c1)N1CCc3cc(OC)c(OC)cc3C1C2 (stereo unspecified)
inactive: [1] 15.8% | [2] -5.15% | [3] 25.2% | [4] 9.5% | [5] 25% | [6] 34.4%

COC(=O)C(=C/c1ccc(OC)cc1)/C(C(=O)O)=C(/C)c1ccccc1
inactive: [1] 9.9% | [2] 17.1% | [3] -14.2% | [4] -11.2% | [5] -18.6% | [6] -9.8%

O=C(O)C1C=CCN1 (stereo unspecified)
inactive: [1] 0.8% | [2] 1.2% | [3] 0.15% | [4] -6.55% | [5] -18.6% | [6] -3.5%

CCN(CC)CCOC1CCCCC1Cc1ccccn1 (stereo unspecified)
inactive: [1] -1.55% | [2] 14.8% | [3] 8.85% | [4] -25.2% | [5] -3.65% | [6] 5.85%

NC(N)=Nc1cccc2c1CC=CC2
inactive: [1] 0.2% | [2] -3.45% | [3] -5.3% | [4] -5.7% | [5] 2% | [6] -0.2%

CCCOC(=O)CCCCCC1CCCCC1
inactive: [1] 15.2% | [2] 6.1% | [3] -5.8% | [4] -33.1% | [5] -8.1% | [6] 8%

COc1ccc(C(CC(=O)c2ccccc2)SCCN2CCOCC2)cc1 (stereo unspecified)
inactive: [1] 4.25% | [2] 0.85% | [3] 5.2% | [4] -43.6% | [5] 53.5% | [6] 3.6%
